aSyn UTR act = Activators via SNCA 5'UTR binding, MLPCN. alpha-synuclein 5'UTR reporter, activators screen. activity score, % (tested at 7.5 µM), hits read low. 300,000 compounds, 7.1% hits. AID 1814, 2009; in the data active = activity score below about -60%
* hit, by the source's call. Not all results are given here.

SMILES | aSyn UTR act
CCN(CC)C(=O)CSc1nc(N)c2c3c(sc2n1)CC(C)CC3 (stereo not drawn) | -85*
COc1ccc(-n2ncc3c(SCC(=O)N4CCN(c5ccccc5OC)CC4)ncnc32)cc1 | -74*
Fc1ccc(-c2nnc(CSc3nnc4ccccn34)o2)cc1 | -116*
COc1ccc(N=C2C(=Nc3ccc(OC)cc3)N(c3ccccc3)C(=S)N2C(=O)c2ccc(Cl)cc2)cc1 | -200*
O=C(NCc1cccs1)c1nc2c(nnn2Cc2ccccc2Cl)c(=O)[nH]1 | 77
O=C(/C=C/c1ccc(-c2ccccc2)o1)c1ccccc1 | -66*
Cc1cc(C)cc(C(=O)O/N=C(\N)c2ccc(Br)cc2)c1 | -83*
O=C(O)c1ccccc1OCc1nc2ccccc2s1 | -146*
S=C(NCc1ccccc1)NNc1nc2ccccc2[nH]1 | -74*
Cc1ccc(C(=O)Nc2ccnc(-c3cccnc3)n2)cc1 | -269*
CC(=O)c1c(C)[nH]c(C(=O)OCC(=O)N2CCc3ccccc32)c1C | -131*
CC(=O)CSc1ncnc2c1cnn2-c1ccccc1 | -157*
CC(=O)NCc1ccc(C(=O)CCl)s1 | -64*
Cc1cc(C(=O)NC2CCCCC2)c(C)n1-c1ccc(F)cc1 | -174*
Cc1ccc(-c2nnc(Cc3ccc([N+](=O)[O-])cc3)o2)cc1 | -120*
C=C[C@@]1(C)CC(=O)[C@]2(O)[C@@]3(C)[C@@H](O)CCC(C)(C)[C@@H]3[C@H](O)[C@H](OC(C)=O)[C@@]2(C)O1 | 72
Cc1nn(-c2ccc3ccccc3c2)c(=O)c2ccccc12 | -183*
CCN(CC)c1ccc(NC(=O)Nc2ccc(C(C)=O)cc2)cc1 | -68*
COc1ccnc(Oc2ccc3ccccc3c2)c1C#N | -74*
CCC(=O)Nc1cc2nn(-c3ccc(C)cc3)nc2cc1C | 80
O=C(Cc1ccc(S(=O)(=O)N2CCOCC2)s1)Nc1ccc(N2CCOCC2)cc1 | -99*
COc1ccc(/C=C/C(=O)c2ccc[nH]2)c(OC)c1OC | -194*
O=C(c1ccco1)n1nc(-c2ccc(Cl)cc2)nc1NCc1ccco1 | -176*
CNC(=S)N/N=C/c1c(C)nn(-c2ccccc2)c1Cl | -89*
COc1ccc(/C=N/NC(=O)c2cccs2)c2ccccc12 | -62*
SMILES | aSyn UTR act
CC(C)NC(=O)c1cc(-c2ccc(Br)cc2)on1 | -124*
Cn1cccc1-c1cc(C(=O)N/N=C/c2cc(Br)ccc2O)[nH]n1 | 71
Cc1cc(C(=O)CSc2ccc(F)cc2)cc(C)c1O | -109*
COC(=O)c1sccc1NC(=O)COc1ccc(C)cc1 | -144*
C(=N/Nc1nc(-c2ccccc2)cc(-c2ccccc2)n1)/c1cccnc1 | -121*
Cc1cc(C)nc(/N=C(\N)Nc2ccc(F)c([N+](=O)[O-])c2)n1 | -124*
CCOc1ccc(N(CC(=O)Nc2ccccc2OC)S(=O)(=O)c2ccccc2)cc1 | 123
COc1ccccc1/C=C/c1nc(C#N)c(N(C)C)o1 | -196*
Cc1ccc2c3c(cccc13)-c1ccccc1C2=O | -111*
Cc1ccc2nc(-c3ccc(NC(=O)CCN4C(=O)c5ccccc5C4=O)cc3)sc2c1 | -171*
CCOC(=O)c1sc(=NC(=O)c2ccc(Cl)s2)n(C)c1C | -194*
C/C(=N\NC(=O)COc1ccccc1-c1ccccc1)c1ccccn1 | 114
Cc1cccc(NC(=O)c2cnc3sccn3c2=O)c1 | -74*
Cc1cc(N2CCCCC2)n2ncc(-c3ccc(Cl)cc3)c2n1 | -181*
O=C(Nc1ccc2c(c1)OCO2)Nc1ccc(Cl)cc1Cl | -112*
Cc1ccnc2nc(C(=O)Nc3ccc(N4CCOCC4)cc3)nn12 | -73*
CCC(=NCc1ccccc1)c1c(C(F)(F)F)[nH]n(-c2nc3ccccc3s2)c1=O | -111*
CN1N=C(/C=C/c2ccccc2)CCC1=O | -134*
FC(F)Sc1ccc(NC(=S)NC2CCCC2)cc1 | -105*
Cn1c(=NC(=O)c2cccc([N+](=O)[O-])c2)sc2ccccc21 | -139*
O=C(NNc1c2ccccc2nc2ccccc12)c1ccc(Cl)cc1 | -80*
CCCCC(=O)NC(c1ccccc1Cl)c1ccc2cccnc2c1O (stereo not drawn) | 83
Cc1cccc(C(=O)NNC(=O)c2ccccc2O)c1 | -76*
O=C(Nc1ccc(-c2cn3c(n2)SCC3)cc1)c1ccc2ccccc2n1 | -186*
CCOc1ccc(N(C(=O)c2cc3ccccc3oc2=O)C2C=CS(=O)(=O)C2)cc1 (stereo not drawn) | -88*
SMILES | aSyn UTR act
CCCC(=O)N/C(N)=N/c1nc2ccccc2o1 | -121*
O=C(Nc1ccc2c(c1)OCCO2)c1cccs1 | -76*
Oc1c(CN2CCCCC2)cc(Br)c2cccnc12 | 112
Cc1ccc2c(CN3CCC(C)CC3)cc(=O)oc2c1C | -126*
C=CCSc1ncnc2c1oc1nc3c(cc12)COC(C)(C)C3 | -141*
COc1cccc(/C=N/NC(=O)c2c(C)nc3ccc(Br)cn23)c1O | 71
COc1ccc(C(=O)COC(=O)c2ccn(C)n2)cc1 | -83*
CC(C)NC(=O)c1ccccc1NC(=O)/C=C/c1cccc([N+](=O)[O-])c1 | 63
O=C(CSC(=S)N1CCOCC1)c1cc2ccccc2oc1=O | -63*
CCOC(=O)c1c(C)oc2c1c(C(c1ccccc1)N1CCOCC1)c(O)c1ccccc12 (stereo not drawn) | -205*
Cc1cccc(/C=C/C(=O)c2ccc(N3CCOCC3)cc2)c1 | -114*
c1ccc(SCc2nc(-c3cccnc3)no2)cc1 | -103*
Cc1cc(SCC(=O)c2cccc([N+](=O)[O-])c2)nc(=O)[nH]1 | -91*
Cc1cccn2c(=O)c(C=Nc3ccccc3)c(NCc3ccco3)nc12 | -118*
Cc1cc(NC(=S)Nc2ccc(C)c(Cl)c2)n[nH]1 | -110*
O=C(/C=C/c1cccs1)Nc1ccc(N2CCOCC2)c(S(=O)(=O)Nc2ccccc2Cl)c1 | -139*
COc1ccc(-c2cc3nc(C)cc(C)n3n2)cc1 | -183*
Cc1ccccc1Cn1nnc(-c2cccc(C(=O)O)c2)n1 | -79*
Cn1c(-c2ccccc2)cc2c3no[n+]([O-])c3ccc21 | -69*
Cc1cccc(Nc2ccc(NCc3ccccc3)nn2)c1 | -110*
O=c1oc2ccccc2cc1-c1ccccc1 | -118*
Cc1oc(=O)c(NC(=O)c2ccccc2)cc1C(=O)c1ccccc1 | -205*
COc1ccc2c(c1OC)C(=O)OC2Nc1nc(-c2ccc(-c3ccccc3)cc2)cs1 (stereo not drawn) | -233*
O=C(NCc1ccccc1)C1=C[C@@H](c2csc3ccccc23)C[C@@H](OCCCCO)O1 | 95
Cc1cccc(C(=O)Nc2ccc(C(=O)c3ccccc3)cc2)c1 | -106*
SMILES | aSyn UTR act
Cc1cccc2sc(NNC(=O)c3ccc(S(=O)(=O)N4CCc5ccccc5C4)cc3)nc12 | 67
Clc1ccccc1-c1nnc(-c2ccccc2Cl)o1 | -158*
Cc1ccccc1NC(=O)c1ccc2c(c1)N(C)CCS2 | -103*
Cc1cccc2c1cnn2C(=O)Nc1ccc(Br)cc1F | -156*
CC1=NN(c2ccccc2)C(=O)/C1=C/c1ccc[nH]1 | -181*
COc1cccc(-c2ccc(C#N)c(OC(=O)c3c(Cl)cccc3Cl)n2)c1 | -74*
Cc1nc(-c2ccccc2)sc1C(=O)Nc1ccccc1F | -66*
Cc1ccc2c(CC(=O)Nc3nc(C)cs3)coc2c1 | -70*
CCN(CC)S(=O)(=O)c1cc(C(=O)NC2CCCCC2)ccc1C | -111*
CNC(=S)Nc1ccc(Nc2ccccc2)cc1 | -95*
O=C(N/N=C/c1c(O)ccc2ccccc12)c1cccnc1 | 93
CCOC(=O)c1ccc2ncc(-c3ccccc3)nc2c1 | -160*
O=C1CNC(=S)N1c1nc(-c2ccccc2)cs1 | -141*
O=C(O)c1ccc2c3c(ncnc13)-c1ccccc1C2=O | 107
Cc1ccnc(NC(=O)C2COc3ccccc3O2)c1 (stereo not drawn) | -97*
O=C(OCc1nc2ccccc2s1)c1ccccc1O | -137*
Cc1ccc(-c2ccc(S(=O)(=O)N3CC(C)OC(C)C3)cc2)cc1 (stereo not drawn) | -78*
